In PubChem BioAssay (NCI):
This is part of a sample that, as a whole, favours compounds with a hit. Of some 83,000 tested, about 20% had one in any assay.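 Interpretation: 100, growth as untreated; towards 0, rising growth inhibition; 0, no net growth; 0 to -100, cell death. Compounds scoring below 10 were considered active.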 A number with no mark means an inactive call. Activity calls are given as the source filed them.

Tests used:
Experiment in all cases: NCI-60 one-dose screen, 48 h (100 = growth as untreated, 0 = no growth, -100 = all killed)
Conditions in all cases: 10 µM unless noted
T-47D breast = test system: T-47D breast
BT-549 breast = test system: BT-549 breast
MDA-MB-435 melanoma = test system: MDA-MB-435 melanoma
SW-620 colon = test system: SW-620 colon
MCF7 breast = test system: MCF7 breast
HCT-116 colon = test system: HCT-116 colon
HCC-2998 colon = test system: HCC-2998 colon
KM12 colon = test system: KM12 colon

Row | Compound | growth (T-47D breast) | growth (BT-549 breast) | growth (MDA-MB-435 melanoma) | growth (SW-620 colon) | growth (MCF7 breast) | growth (HCT-116 colon) | growth (HCC-2998 colon) | growth (KM12 colon)
1 | Clc1cc(Cl)cc(Nc2ccc3c(OCCCN4CCOCC4)cccc3n2)c1 | 60.4% | 72.7% | 57.4% | -41.9% (active) | 21.6% | 27.5% | 36.7% | -51.2% (active)
2 | O=C1c2ccccc2NC(c2cn(-c3ccccc3)nc2-c2cccs2)N1Cc1ccccc1 (stereo unspecified) | 54.9% | 88.5% | 97.5% | 97.3% | 72% | 65.9% | 95.1% | 83.7%
3 | CCNCCCn1c2c(c3ccc([N+](=O)[O-])cc3c1=O)C(=O)c1cc(OC)cnc1-2 | -12.9% (active) | -16.2% (active) | -54.4% (active) | -27% (active) | -3.1% (active) | -69.8% (active) | -8.05% (active) | -3.89% (active)
4 | Cc1cc(N2CCOCC2)nc(N(CCCNc2ccnc3cc(Cl)ccc23)Cc2ccco2)n1 | 35.3% | 37.8% | -20.1% (active) | 21.4% | 15.5% | 7.37% (active) | 87.9% | 33.3%
5 | Cn1c(=O)c2c(ncn2CC(=O)Nc2ccc(S(N)(=O)=O)cc2)n(C)c1=O | 93.2% | 92.8% | 108% | 103% | 98.6% | 92.7% | 114% | 101%
6 | CCCCC(=O)OC1CCCCC1C (stereo unspecified) | 95.2% | 85.2% | 101% | 105% | 103% | 81% | 111% | 99.2%
7 | Cn1cc(-c2nc(-c3cn(C)c4ncccc34)cs2)c2cc(F)ccc21 | 48.1% | 49% | -15.1% (active) | 26.9% | 20% | 18.6% | 53% | 22.2%
8 | C#CCC(C)(O)/C=C/C1=C(C)CCCC1(C)C (stereo unspecified) | 83% | 87.6% | 103% | 104% | 97.6% | 82.6% | 106% | 97.6%
9 | Cn1cc(-c2csc(-c3cn(C(=O)OC(C)(C)C)c4ccccc34)n2)c2cccnc21 | 43.4% | 60.3% | 11.4% | 36.1% | 53.6% | 56% | 65.5% | 38.5%
10 | CCCC1CCCCN1C(=O)OCC(C)C (stereo unspecified) | 104% | 114% | 100% | 98.4% | 100% | 103% | 125% | 105%
11 | O=C1NC(=Nc2ccc(S(=O)(=O)Nc3nccs3)cc2)S/C1=C\c1coc2ccccc2c1=O | 97.1% | 106% | 124% | 99.7% | 88% | 104% | 99.1% | 113%
12 | COc1ccc(/C=C(\C#N)c2cc3ccccc3n2S(C)(=O)=O)cc1 | 96.2% | 86% | 6.05% (active) | 70.1% | 66.8% | 82.9% | 94% | 69%
13 | CCN1CCN(C(=O)[C@]23CCC(C)(C)C[C@H]2C2=CC[C@@H]4[C@@]5(C)CC/C(=N/O)C(C)(C)[C@@H]5CC[C@@]4(C)[C@]2(C)CC3)CC1 | 36.6% | 87.2% | 66.1% | 22.4% | 37.5% | 19% | 90.4% | 72.1%
14 | COc1ccc2c(c1)c(-c1nc(-c3c[nH]c4ncccc34)cs1)cn2CCNC(=O)OC(C)(C)C | 9.63% (active) | 84.5% | 94.7% | 96% | 37.3% | 87.6% | 96.6% | 46.1%
15 | CC(=O)c1c(C)[nH]c(-c2nc3ccc(N4CCN(C)CC4)cc3[nH]2)c1-c1ccc2c(c1)OCCO2 | 37.7% | 63% | 34.9% | 59.7% | 10.5% | 32.1% | 45% | 48.9%
16 | CC1(C)C(=O)/C(=C\c2ccco2)C[C@]2(C)[C@H]3CC[C@@H]4[C@@H](C(=O)/C=C/c5ccco5)CC[C@@]4(C)[C@]3(C)CC[C@@H]12 | 35% | 95.7% | 4.33% (active) | 71.1% | 62% | 61.8% | 108% | 101%
17 | C=C1C(=O)O[C@H]2[C@H]1CC/C(Cn1cc(-c3ccc(F)cc3)nn1)=C\CC[C@@]1(C)O[C@@H]21 | -48.1% (active) | 43.5% | -31.4% (active) | -40.6% (active) | -55.6% (active) | -86% (active) | -11.6% (active) | 54.6%
18 | COc1ccc(C2(Cl)c3ccccc3N(c3ccccc3)c3ccccc32)cc1 | 5.67% (active) | 11.3% | -60.9% (active) | 0.491% (active) | -6.13% (active) | -37.7% (active) | -15.6% (active) | 6.64% (active)
19 | CC/C(=N/NC(N)=O)c1ccccc1 | 110% | 102% | 110% | 105% | 97% | 109% | 103% | 111%
20 | Cc1cc2nc3c4cc(N)ccc4n(CCN(C)C)c3nc2cc1C | 16.1% | 45% | 14.6% | 7.31% (active) | -19.6% (active) | 5.51% (active) | 17% | 17.4%
21 | Nc1c(Cl)cc(N=Nc2ccccc2)cc1Cl | 49.6% | – | 105% | 88.8% | 19.7% | 67.4% | 87.1% | 85.7%
22 | Oc1ccccc1/C=N\NC(=S)Nc1ccc(F)cc1 | 42% | – | 21.8% | 41.5% | 16.9% | 25.8% | 39.7% | 23.2%
23 | NC(=O)NCC1CCCCC1 | 97.7% | 104% | 102% | 108% | 90.6% | 106% | 95.5% | 102%
24 | Oc1cccc2oc(=S)[nH]c12 | 104% | – | 115% | 108% | 101% | 107% | 100% | 115%
25 | O=C(CI)Nc1ccc(O)c2ccccc12 | -52% (active) | 44.1% | – | -68.9% (active) | 0.823% (active) | -59.5% (active) | 82.4% | 64.8%
26 | O=C1C=Cc2ncccc2C1=O | 66.6% | 95.5% | 58.2% | – | 12.5% | 27.1% | 110% | 104%
27 | COc1c(N)c2c(c([N+](=O)[O-])c1OC)C(=O)OC2 | 101% | – | 106% | 106% | 100% | 102% | 105% | 107%
28 | O=[N+]([O-])c1ccc(N/N=C(\C(=N/Nc2ccc([N+](=O)[O-])cc2[N+](=O)[O-])c2ccccc2)c2ccccc2)c([N+](=O)[O-])c1 | – | – | 77.8% | 72.8% | 96.3% | 65% | 89.6% | 88.5%
